Our source for the inhibition values is PubChem BioAssay.

A number with no mark means an inactive call. How the calls were made is not given here.

The target in the assay is Pantothenate synthetase (Mycobacterium tuberculosis (strain ATCC 25618 / H37Rv)) (UniProt P9WIL5). The assay can be described thus: Recombinant Mtb pantothenate synthetase (PanC) inhibitors, coupled enzyme, confirmatory (AID 375).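 Further: 0% = full reaction with vehicle and 100% = no enzyme background.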 The settings on record: coupled enzyme assay; at 10 µM, hits give high values.
Pantothenate synthetase (Mycobacterium tuberculosis (strain ATCC 25618 / H37Rv)), sequence (P9WIL5 whole entry, looked up): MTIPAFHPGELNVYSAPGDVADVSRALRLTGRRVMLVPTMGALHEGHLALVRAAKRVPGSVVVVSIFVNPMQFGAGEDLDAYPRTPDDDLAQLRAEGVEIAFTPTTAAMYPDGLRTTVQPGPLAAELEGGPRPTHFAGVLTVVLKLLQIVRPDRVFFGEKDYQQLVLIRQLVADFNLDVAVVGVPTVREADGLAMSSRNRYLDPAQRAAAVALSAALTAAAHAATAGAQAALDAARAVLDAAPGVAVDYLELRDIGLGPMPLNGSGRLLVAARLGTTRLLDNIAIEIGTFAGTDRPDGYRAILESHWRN
As to `Oc1ccccc1-c1nnc(COc2ccc(Cl)cc2Cl)o1`, the inhibition is 1%.

`O=C(CCN1C(=O)c2ccccc2C1=O)NCCN1CCOCC1`: the inhibition was 0%.

`CCN1CCN(Cc2ccc(NC(=O)Nc3ccc(SC)cc3)cc2)CC1`: the inhibition was 2%.

As for `O=C(c1ccc(Br)o1)N(Cc1ccccc1)c1ccccn1`, the inhibition was 3%.

On to `CCn1ncc(C2=NOC(C(=O)Nc3ccc4c(c3)OCO4)C2)c1C` (configuration not stated), for which the inhibition was 0%.

Take `CCOC(=O)Cc1nn2c(=O)cc(C)nc2s1`: the inhibition was 0%.

For `CCC(C)C(=O)Nc1nc2c(s1)C(=O)CC(C)(C)C2` (configuration not stated), the inhibition was 10%.

For `CS(=O)(=O)Nc1ccc(C(=O)NCc2ccc3c(c2)OCO3)cc1`, the inhibition was 4%.

Turning to `Cc1cc(C)c(OCC(=O)Nc2cccc(O)c2)cc1C`, the inhibition was 0%.

For `OC(CN1CCCCC1)Cn1c(C(F)(F)F)nc2ccccc21` (configuration not stated), the inhibition was 9%.

Regarding `O=C(CCC(=O)c1cccs1)NCc1ccccc1`, the inhibition is 0%.

`COC(=O)Cc1[nH]nc2c1C(C1C=CCCC1)C(C#N)=C(N)O2` (configuration not stated): the inhibition is 3%.

Regarding `Cc1ccc(-c2nn(-c3ccccc3)cc2CN(Cc2ccccc2)C(=O)CCC(=O)O)o1`, the inhibition is 8%.

Turning to `c1ccc(CSc2nnc(-c3cccs3)n2Cc2ccco2)cc1`, the inhibition is 0%.

In the case of `CO/C([O-])=N/c1c[n+](-c2ccc(C)cc2)no1`, the inhibition is 0%.

As for `FC(F)Oc1ccc(-c2csc(Cc3nnc4n3CCCCC4)n2)cc1`, the inhibition is 0%.

For the molecule `O=C(NCCCCNC(=O)c1cccnc1)c1cccnc1`, the inhibition was 0%.

Turning to `O=c1[nH]c(NCc2ccco2)nnc1Cc1ccccc1Cl`, the inhibition is 0%.

`CCOC(=O)N1CCN(C(=O)c2ccc3nc4ccsc4c(=O)n3c2)CC1`: the inhibition was 2%.

In the case of `COc1ccccc1NC(=O)C1CC(=O)N(c2ccc(F)cc2)C1` (configuration not stated), the inhibition is 0%.

On to `O=C(CCn1nc(-c2ccc(Cl)cc2)ccc1=O)N1CCN(c2ccccn2)CC1`, for which the inhibition was 7%.

Regarding `CCc1ccccc1NC(=O)C(C#N)Cc1cccnc1` (configuration not stated), the inhibition is 0%.

As usually defined, the inhibition is the drop in the measured response relative to a control, in per cent.
